Laboratory results as given in PubChem BioAssay AID571 (The Scripps Research Institute Molecular Screening Center, 2007).
Hit rate of the full screen: of about 65,000 compounds, about 640 (0.98%) were called active. The list comes from a sample in which actives are over-represented; it also holds similar structures and randomly drawn compounds. Unmarked numbers belong to inactive results.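 Rule for the calls: active = inhibition above a set limit, the mean inhibition across every tested compound plus 3 SD (cut at about 29% in these data); inactive = the rest.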

Molecular target: 5-hydroxytryptamine receptor 1E (Homo sapiens) (UniProt P28566)
Sequence (P28566 whole entry, looked up): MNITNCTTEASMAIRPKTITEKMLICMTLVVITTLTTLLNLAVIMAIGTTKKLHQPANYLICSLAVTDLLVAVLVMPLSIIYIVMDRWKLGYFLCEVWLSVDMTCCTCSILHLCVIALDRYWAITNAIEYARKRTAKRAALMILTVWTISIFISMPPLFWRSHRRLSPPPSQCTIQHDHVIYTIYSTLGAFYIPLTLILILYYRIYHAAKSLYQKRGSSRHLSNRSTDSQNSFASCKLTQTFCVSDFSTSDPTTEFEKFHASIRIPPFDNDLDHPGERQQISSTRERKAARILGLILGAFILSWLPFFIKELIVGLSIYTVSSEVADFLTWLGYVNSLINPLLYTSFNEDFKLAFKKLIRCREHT
Experiment: blockade of human serotonin 5HT1E receptor – cell-based, HTS, primary screen (AID 571);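 note: signal is the 460 over 535 nm emission ratio of beta-lactamase substrate; 0% = agonist plus DMSO wells and 100% = wells without agonist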
Conditions: CHO 5-HT1E Ga15 NFAT-bla reporter, FRET, antagonist; at 6 µM; hits give high values

SMILES	inhibition
CCCCNC(=O)CSc1nccn1Cc1ccccc1	3.33%
Cc1ccc(SCc2cc(=O)[nH]c(N3CCCCC3)n2)cc1	2.38%
Cc1cc(NC(=O)c2cc(-c3cccs3)on2)nn1Cc1ccc(Cl)cc1	-7.29%
C=CCN(CC=C)C(=O)CN1C(=O)c2ccccc2C1=O	1.46%
c1ccc(-c2oc3ncnc(N4CCOCC4)c3c2-c2ccccc2)cc1	-16.4%
O=C(CSc1nnc(-c2ccncc2)n1C1CCCCC1)Nc1ccccc1	-9.37%
Cc1ccccc1NC(=O)Cc1nnc(SCC(=O)N2CCN(c3ccccc3)CC2)n1C	2.63%
CCC(=O)Nc1ccc(C(=O)CSc2nnc(CNc3ccc(Cl)cc3)o2)cc1OC	1.52%
Cc1c(C(=O)NCCN2CCOCC2)sc2nc(-c3ccc(F)cc3)cn12	-2.05%
O=C(CNS(=O)(=O)c1cccc(C(F)(F)F)c1)Nc1ccccc1F	-3.72%
O=C(CN1CCN(S(=O)(=O)/C=C/c2ccccc2)CC1)NC(=O)NCc1ccco1	4.51%
Cc1cn(C2C=CC(CO)O2)c(=O)[nH]c1=O (configuration not stated)	-4.28%
O=C(CSc1nnc(-c2cccnc2)n1Cc1ccco1)c1ccc(Cl)cc1	11%
Cc1nc2sc(C(c3ccco3)N3CCC4(CC3)OCCO4)c(O)n2n1 (configuration not stated)	-11.1%
O=S(=O)(c1ccccc1)N(CC(O)CN1CCCCC1)c1ccccc1 (configuration not stated)	-17.2%
CC1CCCC(NC(=O)CSc2nccn2C)C1C (configuration not stated)	2.04%
Cc1ccc(-n2ncc3c(=O)[nH]cnc32)c(C)c1	13%
CCOc1ccc(Nc2oc(Cc3ccccc3)nc2C#N)cc1	-1.52%
COc1ccc(CCNS(=O)(=O)c2ccc(C(=O)NCc3ccco3)cc2)cc1OC	-13.4%
COc1ccc(C)cc1S(=O)(=O)NC1CCCCC1	-3.9%
CC(=O)C1C(c2ccc(Cl)cc2)NC(=O)NC1(O)C(F)(F)F (configuration not stated)	6.15%
CCOc1cc(C(=O)N2CCc3cc(OC)c(OC)cc3C2)ccc1OC(F)F	90.1% (active)
O=C(Cn1nnc2ccccc2c1=O)Nc1cc(C(F)(F)F)ccc1N1CCOCC1	5.96%
CCN1CCCC1CNc1ncnc2c1[nH]c1ccc(F)cc12 (configuration not stated)	-8.46%
COc1cc(C(=O)N(Cc2ccc(N(C)C)cc2)C2CCS(=O)(=O)C2)cc(OC)c1OC (configuration not stated)	-0.54%

SMILES	inhibition
CC(C)(C)c1cc(C(=O)NCc2cccnc2)ccn1	-1.08%
CN=C1SC(C(=O)O)CC(=O)N1C (configuration not stated)	1.76%
CCOC(=O)c1ccc(-c2ccc(C(=O)Nc3cccnc3)o2)cc1	10.9%
CC[C@]1(O)CC2CN(CCc3c([nH]c4ccccc34)[C@@](C(=O)OC)(c3cc4c(cc3OC)N(C=O)[C@H]3[C@@](O)(C(=O)OC)[C@H](OC(C)=O)[C@]5(CC)C=CCN6CC[C@]43[C@@H]65)C2)C1 (some centres not stated)	71.9% (active)
COCCNC(=O)C(C#N)c1nc2ccccc2nc1N1CCN(Cc2ccc3c(c2)OCO3)CC1 (configuration not stated)	2.9%
COCCNc1nc(-n2nc(C)cc2C)nc2sc3c(c12)CCCC3	22.7%
CCN(CC)C(=O)N1CCN(C(=O)c2ccc(C)cn2)CC1	-13.6%
C/C(CC(O)(/C=N/O)c1ccccc1)=N\O (configuration not stated)	1.85%
CCN(Cc1nc2ccccc2c(=O)[nH]1)Cc1cc(=O)oc2cc(C)c(C)cc12	-2.39%
COc1ccc(NC2CC(=O)N(C)C2=O)cc1 (configuration not stated)	-0.34%
Cc1ccc(-c2c3c(=O)n(C)c(=O)n(C)c3cn2-n2cnnc2)cc1	30.5% (active)
COc1ccc(Nc2oc(-c3ccccc3Cl)nc2C#N)cc1	75% (active)
COc1cc(N=Cc2c(O)[nH]c3ccccc23)cc(OC)c1OC	4.31%
CC(=O)c1ccc(Oc2cc(C)nc(-n3nc(C)cc3C)n2)cc1	78.3% (active)
CN(C)CCCNC(=O)c1ccc2[nH]c3ccccc3c2c1	-3.46%
COc1c(C)cccc1C(=O)Nc1cc(Cl)ccc1N1CCOCC1	0.53%
Nc1ccc(-c2nnc(-c3ccc(-c4ccccc4)cc3)o2)cc1	-0.45%
O=C1c2ccccc2-c2ncnc3c(N4CCOCC4)cc(N4CCOCC4)c1c23	38.7% (active)
COc1ccc(CCn2c(NCCCN3CCOCC3)nc3c2c(=O)[nH]c(=O)n3C)cc1	-6.49%
Fc1ccc2[nH]c3c(N4CCN(Cc5ccc6c(c5)OCO6)CC4)ncnc3c2c1	27.4%
CC[C@]1(O)C[C@@H]2CN(CCc3c([nH]c4ccccc34)[C@@](C(=O)OC)(c3cc4c(cc3OC)N(C)[C@H]3[C@@](O)(C(=O)OC)[C@H](OC(C)=O)[C@]5(CC)C=CCN6CC[C@]43[C@@H]65)C2)C1	73.5% (active)
Cc1noc(C)c1S(=O)(=O)N1CCCC(C(=O)Nc2nccs2)C1 (configuration not stated)	6.69%
CCCCCC(=O)Nc1ccc2oc(-c3ccncc3)nc2c1	4%
CCCCC(=O)Nc1ccc2c(c1)OCCO2	-10.5%
COCCOC(=O)C1=C(C)NC(=O)CC1c1cc2c(cc1Br)OCO2 (configuration not stated)	-1.17%

SMILES	inhibition
Cc1cccc(-n2c(O)c(C=Nc3ccccc3N)c(=O)[nH]c2=O)c1	-5.35%
Cc1ccc(N(CC(O)CN2CCCC2)S(=O)(=O)c2ccccc2)cc1 (configuration not stated)	-0.23%
COc1cccc(-c2cc3nc4c(c(N5CCC6(CC5)OCCO6)n3n2)CCCC4)c1	28.7% (active)
COc1ccc(-c2nnco2)cc1OC	3.01%
Cc1nn(Cc2ccc(Cl)c(Cl)c2)c(C)c1NC(=O)c1cc(C2CC2)on1	34.3% (active)
COc1ccc(-c2ccc(Nc3ccc(S(=O)(=O)N4CCCC4)cc3)nn2)cc1OC	20.8%
O=C(CN1CCN(S(=O)(=O)c2ccc(F)cc2)CC1)Nc1ccccc1F	2.85%
COC(=O)c1ccc(CSc2ccccc2C)o1	1.46%
CCCn1c(C(O)c2ccc(OCC)cc2)nc2ccccc21 (configuration not stated)	-10.8%
Cc1ccc(NC(=O)N2CCC(C(=O)NCc3ccc(F)cc3)CC2)cc1	-1.42%
COc1ccc(C)c(Cn2c(-c3nonc3N)nc3ccccc32)c1	33.6% (active)
Cc1nnc(SCC(=O)NCc2cccs2)[nH]c1=O	2.95%
COc1ccc(-c2cc(C(F)(F)F)nc(S(C)(=O)=O)n2)cc1OC	70.8% (active)
O=C(Nc1cccc(F)c1)c1ccc(S(=O)(=O)N2CCCC2)cc1	-2.92%
CCOc1cc(-c2noc(CCC(=O)N3CCOCC3)n2)ccc1OC	8.36%
COc1ccc(CCNC(=O)c2ccc3c(c2)NC(=O)C(N2CCOCC2)S3)cc1OC (configuration not stated)	-4.16%
COCCNC(=O)CN(C(=O)CCC(=O)Nc1cc(C)on1)c1ccc(C)cc1C	-0.23%
OCc1n[nH]c(CO)n1	6.12%
COC(=O)Nc1nc2ccc(Sc3ccccc3)cc2[nH]1	65.7% (active)
CCC1(C)Cc2c(sc3nc4n(c(=O)c23)CCCS4)CO1 (configuration not stated)	7.47%
Cc1cccc(NC(=O)CN2CCCN(S(=O)(=O)c3ccc(Br)s3)CC2)c1	12.7%
CC[C@H]1CN2CCc3cc(OC)c(OC)cc3[C@@H]2C[C@@H]1C[C@H]1NCCc2cc(OC)c(OC)cc21	92.4% (active)
NC(=O)CSc1oc(-c2cccs2)nc1S(=O)(=O)c1ccccc1	1.39%
CCOc1ccccc1C1CC(c2ccc(Cl)cc2)Nc2nc(N)nn21 (configuration not stated)	4.62%
Cn1c(=O)[nH]c(=O)c2c1nc(N1CCN(CCO)CC1)n2CCSc1nc2ccccc2s1	-9.93%

SMILES	inhibition
Cc1cc(C(=O)OCC(=O)c2c(N)n(C)c(=O)n(C)c2=O)c(C)o1	-2.61%
Cc1ccc(-n2ncc3c2ncn2nc(-c4ccco4)nc32)c(C)c1	40% (active)
Cc1ccccc1NC(=O)c1cc(S(=O)(=O)N2CCOCC2)cs1	-6.32%
Cn1c(-c2ccco2)nc2cc3ccccc3cc21	1.87%
CCC(C)(C)n1nnnc1C(c1cccs1)N1CCN(c2nc3ccccc3s2)CC1 (configuration not stated)	3.71%
COc1ccc(CSc2nc(N3CCOCC3)c3c(c2C#N)CC(C)(C)OC3)cc1	-10.9%
CCOC(=O)c1cc(-c2nnc(-c3cc(OC)c(OC)c(OC)c3)o2)c(C)nc1C	-9.6%
Cc1noc(C)c1S(=O)(=O)NCCc1ccc(S(N)(=O)=O)cc1	-6.61%
CC(C)OCCCNc1ncnc2c1[nH]c1ccc(F)cc12	35% (active)
COc1ccc(S(=O)(=O)NC(CC(=O)NCc2ccccc2OC)c2ccco2)cc1 (configuration not stated)	-1.55%
CN1CCCC(OC(=O)COc2ccc(Br)cc2)C1 (configuration not stated)	-15.4%
COCC(C)n1c(SCc2ccc(C(=O)OC)o2)nc2ccccc2c1=O (configuration not stated)	24.9%
COc1ccc(S(=O)(=O)N(C)CC(=O)Nc2ccc3c(c2)OCCO3)cc1OC	10.4%
Cc1cccc(NC(=O)CSc2nnc(NC(=O)CN3CCOCC3)s2)c1	-3.22%
CCSC1=C(C#N)C(=O)n2c1cc1c2CCCC1	-0.37%
Cc1ccc(-n2nc(-c3ccco3)cc2C(=O)NCc2cccnc2)cc1	30.4% (active)
O=S(=O)(NCc1ccccn1)c1ccc(F)cc1	0.49%
COc1ccccc1-c1nc(C(F)(F)F)c(OC)o1	-6.75%
Cc1cccc(CSc2nnc(Cn3c(=O)sc4ccccc43)n2C)c1	-7.45%
O=c1c2ccccc2nc(CSc2nnnn2-c2ccccc2)n1-c1ccccc1	-9.14%
CCOC(=O)N1CCC(NC(=O)CN2C(=O)COc3ccc(C(C)(C)C)cc32)CC1	-7.21%
Cc1nnc(SCc2cc(=O)[nH]c(N3CCN(Cc4ccccc4)CC3)n2)s1	-7.09%
